# PLK1 PBD inh: inhibitors of human PLK1 polo-box domain binding; Potency, µM, for inactives: max response, negative = inhibition, actives largely listed as inhibitors; Plk1 PBD binding of FITC phosphopeptide, fluorescence polarization; 360,000 compounds, 2.8% hits; also: potency is read from the fitted curve at half-maximal effect; series mostly up to about 57 µM; nearly all actives have a fitted effect of over 65% in size
# PI4K2A inh: inhibitors of human PI4K2A. activity change, negative = inhibition, % at 76.9 µM. purified PI4K2A, ADP-Glo luminescence, 1 h; stronger effect = lower value. 420,000 compounds, 0.13% hits. Q9BTU6; in the data active = activity change below about -50%; inconclusive = mostly about -30% to -49%;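 also: -100% = wells without enzyme as full effect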
#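 ADP-Glo luminescence measured ADP generated by PI4K2A enzyme (4 ug/mL before mixing) with 1.2 mM PI substrate (pre-mix) and 300 microM ATP (pre-mix). Tris pH7.5 buffer with MgCl2, Triton X-100; 1 h reaction at ambient temperature.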
# KAT2A inh: inhibitors of human GCN5L2 histone acetyltransferase; Potency, µM (series often up to 58.9 µM), for the others: at the top dose activity change, negative = inhibition, hits mostly inhibitors; 390,000 compounds, 0.21% hits; GCN5L2 HAT assay, ThioGlo1 CoA-SH fluorescence; also: potency is read from the fitted curve at half-maximal effect
#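 GCN5L2 (20 nM) in 50mM HEPES pH 7.5, 0.1mM EDTA, 0.01% Tween-20 preincubated 15 min with compounds at room temperature. Reaction started with H3(1-25) 75uM, acetyl-CoA 70uM, ThioGlo1 50uM; CoA-thiol fluorescence (Ex340/Em540) read at 0 and 20 min.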
# VDR inh: vitamin D3 receptor (human) inhibition. P11473. VDR-SRC2-3 peptide fluorescence polarization, 2 h. Potency, µM, inactives show max response, negative = inhibition, actives largely listed as inhibitors. 400,000 compounds, 0.93% hits. AID 504847; also: potency is read from the fitted curve at half-maximal effect
#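 The screen uses fluorescence polarization to detect compounds that interfere with recruitment of the SRC2-3 coactivator peptide to VDR; plates are read after 2 h at room temperature.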
# GLS inhibitor: glutaminase GLS (human) inhibition. O94925. GLS enzymatic activity, qHTS titration. Potency, µM (doses to about 45.5 µM), without a hit: top-dose activity change, negative = inhibition, most hits filed as inhibitors. 410,000 compounds, 0.21% hits. AID 624170; also: potency is read from the fitted curve at half-maximal effect
#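 Read-out is an Amplex red fluorescence increase coupled through glutamate oxidase and HRP, measured before and after 30 min room-temperature incubation. hKGA is in 45 mM KH2PO4 (pH 8.2) with 0.02% Tween-20; glutamine added as 1mM solution.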
# * = called active by the depositor; ? = inconclusive; · = no result shown; ! = repeats disagree; [ ] = another dose, or the depositor's remark. Rows were chosen to be rich in hits. Some 3.1% of all compounds tested hit in one or more screens of this group. Unless noted, calls follow the shape of the dose curve; as a rule, active = well fitted curve in the direction sought with a large enough effect; inconclusive = small, poorly fitted or top-dose-only effect, or another doubt; inactive = no such curve, though single readings can be large; an effect the other way counts as inactive or inconclusive. Unless noted, % is scaled to controls: 0 for no effect and ±100 for the full control effect.
SMILES,PLK1 PBD inh,PI4K2A inh,KAT2A inh,VDR inh,GLS inhibitor
CCCCN(Cc1ccco1)S(=O)(=O)c1ccc(-c2ccc(=O)[nH]n2)s1,23.8µM*,1.8,-15.4%,-15.7%,4.8%
CN1C(=O)c2ccc(NC(=O)CSc3ccccc3)cc2C1=O,-10.6%,-3.4,-3.5%,-2.2%,-0.2%
O=C(NN=Cc1ccccc1C(F)(F)F)c1cc(-c2ccc(Cl)cc2)n[nH]1,·,-1.9,·,·,·
CCC(C)NC(=O)C1CCN(S(=O)(=O)c2ccc3[nH]c(=O)oc3c2)CC1 (stereo unspecified),·,-6.4,·,·,·
COC(=O)c1cc(-c2cccc(OC(F)(F)F)c2)c(=O)n2c1CCC2,·,-2.7,·,·,·
CC[C@H](C)C(=O)O[C@H]1C[C@@H](C)C=C2C=C[C@H](C)[C@H](CC[C@@H]3C[C@@H](O)CC(=O)O3)[C@H]21,-13.0%,1.3,0.2%,50.1µM*!,2.6%
CCCOC(=O)C1=C(C)NC(=O)NC1c1ccc(Br)s1 (stereo unspecified),23.8µM*,10.1,-12.5%,-6.7%,-2.8%
O=C(NCCN1CCN(c2ccccc2)CC1)c1ccccc1F,23.8µM*,-3.1,-2.4%,-21.1%,71.0%
O=C1CSC(=Nc2ccccc2)N1Cc1ccccc1,-12.3%,-0.6,-9.8%,-9.2%,-1.3%
COc1ccc(CNS(=O)(=O)c2cc3c(cc2Br)CC(C)N3C(C)=O)cc1 (stereo unspecified),·,1.6,·,·,·
COc1ccc(-c2cc(C(=O)Nc3ccc(C)c(C)c3)no2)cc1,-7.2%,-3.2,9.0%,24.0%,0.5%
[O-]C(=C(C(=S)Nc1cccc2ccccc12)[n+]1ccccc1)c1ccc2c(c1)OCCO2,?,5.1,·,-3.3%,-20.9%
Cc1cc(NC(=O)CN2CCN(C)CC2)no1,11.9µM*,5.6,-3.5%,?,?
Cc1c(F)c(N2CCNC(C)C2)cc2c1c(=O)c(C(=O)O)cn2C1CC1 (stereo unspecified),·,-1.9,-3.9%,9.3%,-2.7%
CN(C)CCCNC(=O)N1c2ccccc2C=Cc2ccccc21,26.7µM*,-2.5,-1.8%,?,-3.3%
O=C(CN1C(=O)c2cccc3cccc1c23)Nc1cccnc1,29.9µM*,8.8,-11.3%,7.4%,-1.1%
C=CCSc1nc2c(c(=O)[nH]c(=O)n2C)n1Cc1ccc(C)cc1,21.2µM*,-0.4,-3.5%,-15.4%,8.2%
COc1ccc(Nc2nc3ccccc3c(=O)[nH]2)cc1,23.8µM*,-2.4,-4.2%,?,-3.2%
O=c1c(-c2ccccc2)c1-c1ccccc1,·,20.2,-11.7%,44.7µM*,1.0%
CC(=O)Nc1ccc(S(=O)(=O)NC2(C(F)(F)F)C(=O)Nc3c2c(=O)[nH]c(=O)n3-c2ccc(C)c(C)c2)cc1 (stereo unspecified),·,-3.5,-5.1%,11.2%,-3.9%
Cc1ccc(S(=O)(=O)n2nc(C)c(C#N)c2N)cc1,26.7µM*,0.8,-7.2%,?,9.2%
Cc1ccc2nc(Cl)c3nnnn3c2c1,15µM*,-2.6,-0.8%,?,-10.3%
O=C(O)CC1S/C(=N/N=C/c2ccc(-c3ccc(Cl)cc3[N+](=O)[O-])o2)NC1=O (stereo unspecified),16.8µM*,-12.3,-3.1%,?,7.2%
O=C(NCc1ccc2c(c1)OCO2)O[C@@H]1C(=O)c2cc(Br)ccc2O[C@H]1c1ccc2c(c1)OCO2,·,·,·,0.8%,·
CCOC(=O)c1c(-c2ccc(C)cc2)csc1NC(=O)c1cc(=O)c2cc(C)ccc2o1,·,-5.2,?,28.2µM*,-10.9%
CN(C)/C=N/C(=S)Nc1ccc(Cl)c(Cl)c1,23.8µM*,-3.7,2.7%,?,-20.9%
Cc1cccc(OCCN2C(=O)C(=O)c3cccc(C)c32)c1,-17.9%,13.4,-2.0%,?,20.8%
CN(C)c1nc(=NCc2ccco2)ss1,2.67µM*,1.0,-3.9%,28.2µM*,?
CCOC(=O)c1c(C)c(C(=O)NCc2ccco2)c(C)n1Cc1ccccc1,26.7µM*,-8.2,4.7%,?,-14.6%

# High-throughput results deposited in PubChem BioAssay by National Center for Advancing Translational Sciences (NCATS).
